According to paper PMC5540273 (PLoS ONE, 2017):

How the values were obtained:
Conditions in all cases: concentration: 1 μM, replicates: in singlicate; n = 1
TAK1 = system: T1, TAK1
T1 construct: gene MAP3K7

TAOK1 = system: TAOK1
TAOK2 = system: TAOK2
TAOK3 = system: TAOK3
TBK1 = system: TBK1
TEC = system: TEC
TESK1 = system: TESK1
TGFBR1 = system: TGFBR1
TGFBR2 = system: TGFBR2
TIE1 = system: TIE1
TIE2 = system: T2, TIE2
T2 construct: gene TEK

TLK1 = system: TLK1
TLK2 = system: TLK2
TNIK = system: TNIK
TNK1 = system: TNK1
TNK2 = system: TNK2
TNNI3K = system: TNNI3K
TRKA = system: T3, TRKA
T3 construct: gene NTRK1

TRKB = system: TRKB
TRKC = system: T4, TRKC
T4 construct: gene NTRK3
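Note: KINOMEscan kinase panel screen.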

Row | Compound | %Inh (TAK1) | %Inh (TAOK1) | %Inh (TAOK2) | %Inh (TAOK3) | %Inh (TBK1) | %Inh (TEC) | %Inh (TESK1) | %Inh (TGFBR1) | %Inh (TGFBR2) | %Inh (TIE1) | %Inh (TIE2) | %Inh (TLK1) | %Inh (TLK2) | %Inh (TNIK) | %Inh (TNK1) | %Inh (TNK2) | %Inh (TNNI3K) | %Inh (TRKA) | %Inh (TRKB) | %Inh (TRKC)
1 | COC(=O)c1c(-c2ccccc2)c2cc(C)ccc2c(=O)n1Cc1ccccc1 | 0% | 0% | 0% | 0% | 0% | 1% | 0% | 0% | 0% | 0% | 0% | 9% | 0% | 0% | 0% | 0% | 0% | 0% | 0% | 0%
2 | O=C(Nc1n[nH]c2nc(-c3ccccc3)c(Br)cc12)C1CC1 [SB-708998] | 0% | 9% | 0% | 16% | 4% | 0% | 7% | 0% | 6% | 14% | 11% | 0% | 0% | 14% | 0% | 10% | 0% | 28% | 0% | 11%
3 | Cc1nnc(-c2ccc3ncn(-c4ccc(S(C)=O)cc4)c3c2)o1 (stereo not drawn) | 3% | 100% | 0% | 96.2% | 19% | 1% | 8% | 0% | 38% | 0% | 11% | 23% | 0% | 11% | 4% | 0% | 7% | 0% | 0% | 0%
4 | Nc1nccc2scc(-c3ccc4c(c3)CCN4C(=O)Cc3ccccc3)c12 [GSK2576924] | 1% | 2% | 17% | 10% | 2% | 16% | 0% | 7% | 0% | 55% | 13% | 22% | 3% | 0% | 0% | 0% | 0% | 49% | 0% | 0%
5 | Nc1n[nH]c2nnc(-c3ccccc3)c(-c3ccccc3)c12 [GW554060] | 0% | 0% | 0% | 0% | 8% | 0% | 2% | 12% | 0% | 8% | 0% | 0% | 0% | 0% | 0% | 19% | 0% | 0% | 14% | 24%
6 | O=C(Nc1ccc2c(c1)OCO2)NC1CCN(c2ccnc(NCc3ccc(F)cc3)n2)CC1 [GSK1379859] | 0% | 0% | 0% | 2% | 2% | 0% | 0% | 0% | 0% | 0% | 0% | 0% | 0% | 0% | 0% | 7% | 1% | 0% | 15% | 6%
7 | Cc1cccc(-c2nc(Nc3ccc4c(cnn4C)c3)c3ccccc3n2)n1 [GW876731] | 23% | 12% | 0% | 0% | 0% | 0% | 6% |  | 0% | 0% | 27% | 0% | 11% | 0% | 43% | 0% | 0% | 44% | 0% | 0%
8 | Nc1ncnc2c1ncn2-c1cccc(F)c1 [SKF-97560] | 0% | 19% | 0% | 0% | 23% | 3% | 15% | 12% | 0% | 0% | 0% | 0% | 0% | 4% | 23% | 15% | 100% | 60% | 41% | 41%
9 | COc1ccc(CNC(=O)NC2CCN(c3ccnc(Nc4ccc(F)cc4)n3)C2)cc1 (stereo not drawn) [GSK1379706] | 6% | 0% | 0% | 0% | 27% | 17% | 7% | 46% | 0% | 12% | 2% | 26% | 16% | 0% | 0% | 10% | 10% | 54% | 26% | 44%
10 | COc1cccc(-n2cnc3c(N)ncnc32)c1 [SKF-97416] | 23% | 31% | 9% | 28% | 31% | 5% | 17% | 24% | 0% | 19% | 0% | 2% | 19% | 15% | 0% | 0% | 0% | 45% | 48% | 33%
11 | CCC(=O)c1c(-c2ccccc2)c2cc(Cl)ccc2c(=O)n1Cc1cc(S(C)(=O)=O)n(CC(N)=O)n1 | 0% | 0% | 15% | 0% | 12% | 0% | 0% | 0% | 0% | 0% | 24% | 2% | 0% | 4% | 0% | 0% | 0% | 0% | 0% | 0%
